Data: the antibiotic and cytotoxicity screens of Wong et al. (2023)
Out of some 39,000 compounds screened, about 1,500 (3.8%) were called active. This excerpt belongs to a sample that is enriched for actives.

Each compound was assayed on HSkMC (human skeletal muscle cells) (assay: cytotoxicity call (relative viability < 0.9)). Settings: 10 µM.
In the case of O=C(O)C1C(=CCO)OC2CC(=O)N21.[LiH] (stereo not given), the cytotoxicity call was “inactive”. In the case of COc1ccc(S(=O)(=O)Nc2ccc3c(c2)C(=O)N([C@H](C)CO)C[C@@H](C)[C@H](CN(C)Cc2ccc(Oc4ccccc4)cc2)O3)cc1, the cytotoxicity call was “inactive”. With C[C@@H]1CN([C@H](C)CO)C(=O)c2cc(NC(=O)Nc3ccccc3)ccc2O[C@H]1CN(C)Cc1ccc(Cl)c(Cl)c1 the cytotoxicity call was “inactive”. With C[C@@H]1CN([C@H](C)CO)C(=O)c2cc(NC(=O)Nc3ccccc3)ccc2O[C@@H]1CN(C)Cc1ccc(C(F)(F)F)cc1 the cytotoxicity call was “active”. For C[C@@H]1CN([C@@H](C)CO)C(=O)Cc2cc(NC(=O)Nc3ccc(F)cc3)ccc2O[C@@H]1CN(C)Cc1ccc(C(F)(F)F)cc1, the cytotoxicity call was “active”. CC(=O)Oc1ccccc1C(=O)Nc1ccccc1 was tested, and the cytotoxicity call was “inactive”. For C[C@@H]1CN([C@@H](C)CO)C(=O)Cc2cc(NS(=O)(=O)c3ccc(Cl)cc3)ccc2O[C@@H]1CN(C)Cc1ccc(-c2ccccc2)cc1, the cytotoxicity call was “inactive”. For C[C@H]1CCCCO[C@H](CN(C)Cc2ccc(C(F)(F)F)cc2)[C@@H](C)CN([C@@H](C)CO)C(=O)c2cc(NC(=O)Nc3ccc(F)cc3)ccc2O1, the cytotoxicity call was “inactive”. For CCCN1C[C@H](C(=O)O)CCC1=O, the cytotoxicity call was “inactive”. With C[C@H]1CN([C@@H](C)CO)C(=O)c2c(c3ccccc3n2C)-c2ccccc2CO[C@@H]1CN(C)Cc1cccc(C(F)(F)F)c1 the cytotoxicity call was “active”. With COC(=O)C(CCCN1C(=O)c2ccccc2C1=O)(NC(C)=O)c1nn[nH]n1 (stereo not given) the cytotoxicity call was “inactive”. COc1ccc(S(=O)(=O)Nc2ccc3c(c2)C(=O)N([C@@H](C)CO)C[C@@H](C)[C@H](CN(C)Cc2ccc(C(F)(F)F)cc2)OCCCC[C@H](C)O3)cc1 was tested, and the cytotoxicity call was “active”. C[C@H](CO)N1C[C@H](C)[C@@H](CN(C)C(=O)CN2CCOCC2)Oc2ncc(C#C[C@@H](C)O)cc2C1=O was tested, and the cytotoxicity call was “inactive”. C[C@@H]1CN([C@@H](C)CO)C(=O)c2ccccc2-c2ccccc2CO[C@H]1CN(C)C(=O)Nc1ccc(F)cc1 was tested, and the cytotoxicity call was “inactive”. In the case of COc1ccc2c3c([nH]c2c1)[C@@H](CO)N(C[C@]13CCN(CC1)C(=O)Nc1cccc(c1)F)C(=O)c1ccc(cc1)F, the cytotoxicity call was “inactive”. C[C@H](CO)N1C[C@H](C)[C@@H](CN(C)Cc2ccncc2)Oc2c(NS(=O)(=O)c3ccccc3)cccc2C1=O was tested, and the cytotoxicity call was “inactive”. C[C@@H]1CN([C@H](C)CO)C(=O)c2cc(NS(=O)(=O)c3ccc(F)cc3)ccc2O[C@@H]1CN(C)Cc1ccc(Cl)c(Cl)c1 was tested, and the cytotoxicity call was “inactive”. With O=C(C[C@@H]1C[C@H]2c3cc(NC(=O)Nc4ccc(C(F)(F)F)cc4)ccc3O[C@H]2[C@@H](CO)O1)NCc1cc(F)ccc1F the cytotoxicity call was “inactive”. With C[C@H]1CN([C@@H](C)CO)C(=O)Cc2cc(NC(=O)C3CCCCC3)ccc2O[C@@H]1CN(C)C(=O)Nc1ccc(C(F)(F)F)cc1 the cytotoxicity call was “inactive”. In the case of COc1cc(C=CC(=O)O)cc(OC)c1OC, the cytotoxicity call was “inactive”. In the case of Cc1ccc(S(=O)(=O)Nc2ccc3c(c2)C(=O)N([C@@H](C)CO)C[C@@H](C)[C@@H](CN(C)C(=O)c2ccccc2)OCCCC[C@@H](C)O3)cc1, the cytotoxicity call was “inactive”. With C[C@H](CO)N1C[C@H](C)[C@H](CN(C)C(=O)Nc2ccc(F)cc2)OCCCC[C@H](C)Oc2ccc(NC(=O)Nc3ccc4c(c3)OCO4)cc2C1=O the cytotoxicity call was “inactive”. With CC(C)CC#Cc1ccc2c(c1)O[C@@H](CN(C)C(=O)Cc1ccccn1)[C@@H](C)CN([C@H](C)CO)S2(=O)=O the cytotoxicity call was “inactive”. With COCC#Cc1ccc([C@H]2[C@H](CO)N3C(=O)CN(C(=O)CN4CCOCC4)C[C@@H]23)cc1 the cytotoxicity call was “inactive”. COc1ccc2c3c(n(c2c1)C)[C@H](CO)N(C[C@]13CCN(CC1)C(=O)c1ccccc1)C(=O)Nc1ccccc1F was tested, and the cytotoxicity call was “active”. With c1ccc(-c2cccs2)cc1 the cytotoxicity call was “inactive”. For C[C@H]1CN([C@@H](C)CO)C(=O)c2cc(NS(=O)(=O)c3ccccc3)ccc2O[C@@H]1CN(C)Cc1ccc(Oc2ccccc2)cc1, the cytotoxicity call was “inactive”. In the case of C[C@H](CO)N1C[C@H](C)[C@@H](CN(C)C(=O)c2ccncc2)Oc2cc(-c3cccc(C#N)c3)ccc2S1(=O)=O, the cytotoxicity call was “inactive”. With COc1ccc(NC(=O)Nc2ccc3c(c2)CC(=O)N([C@@H](C)CO)C[C@@H](C)[C@@H](CN(C)Cc2ccc(Cl)c(Cl)c2)O3)cc1 the cytotoxicity call was “inactive”. With CN1C(=O)[C@@H]2[C@H](N=CN2CCCO)N(C)C1=O the cytotoxicity call was “inactive”. With C[C@@H]1CN([C@@H](C)CO)C(=O)Cc2cc(NC(=O)CCCCCC(=O)Nc3ccccc3N)ccc2O[C@H]1CN(C)Cc1ccc(-c2ccccc2)cc1 the cytotoxicity call was “inactive”. Cc1ccc(S(=O)(=O)Nc2ccc3c(c2)CC(=O)N([C@@H](C)CO)C[C@@H](C)[C@@H](CN(C)Cc2ccc(C(F)(F)F)cc2)O3)cc1 was tested, and the cytotoxicity call was “active”. N=C(N)SCc1csc(N)n1 was tested, and the cytotoxicity call was “inactive”. With COCC(=O)Nc1ccc2c(c1)OC[C@@H](C)N(C(=O)Cc1cccnc1)C[C@@H](C)[C@@H](OC)CN(C)C2=O the cytotoxicity call was “inactive”. With C[C@@H]1CN([C@H](C)CO)C(=O)c2cc(NS(=O)(=O)c3cn(C)cn3)ccc2O[C@@H]1CN(C)Cc1ccc(C(=O)Nc2ccccc2N)cc1 the cytotoxicity call was “inactive”. C=C1[N-]O[N+](O)=C1CN(Cc1c(C)no[n+]1[O-])OC(C)=O was tested, and the cytotoxicity call was “inactive”. Cc1ccc(S(=O)(=O)Nc2ccc3c(c2)CC(=O)N([C@@H](C)CO)C[C@H](C)[C@@H](CN(C)Cc2ccc(C(F)(F)F)cc2)O3)cc1 was tested, and the cytotoxicity call was “active”. C[C@@H]1CN([C@@H](C)CO)C(=O)Cc2cc(NS(=O)(=O)c3ccccc3)ccc2O[C@@H]1CN(C)Cc1ccc(-c2ccccc2)cc1 was tested, and the cytotoxicity call was “active”. With CN(C)CC(=O)N[C@H]1C=C[C@H](CC(=O)NCCN2CCCCC2)O[C@H]1CO the cytotoxicity call was “inactive”. With COc1ccc2c(c1)/C(=N\O)C(=O)N2 the cytotoxicity call was “inactive”. For C[C@@H]1CN([C@@H](C)CO)C(=O)c2cc(NS(C)(=O)=O)ccc2O[C@@H]1CN(C)C(=O)Nc1ccc(C(F)(F)F)cc1, the cytotoxicity call was “inactive”. With N[C@H](C(=O)O)[C@@H](OCc1ccccc1)C(=O)O the cytotoxicity call was “inactive”. For C[C@@H]1CN([C@@H](C)CO)C(=O)c2cccc(NC(=O)CCCCCC(=O)Nc3ccccc3N)c2O[C@@H]1CN(C)Cc1ccc(Cl)c(Cl)c1, the cytotoxicity call was “inactive”. CCN1CCC[C@@H]1CN1CNC(=S)NC1 was tested, and the cytotoxicity call was “inactive”. COc1ccc(NC(=O)Nc2cccc3c2O[C@H](CN(C)Cc2ccc(-c4ccccc4)cc2)[C@@H](C)CN([C@@H](C)CO)C3=O)cc1 was tested, and the cytotoxicity call was “active”. For COc1ccc(S(=O)(=O)Nc2ccc3c(c2)C(=O)N([C@@H](C)CO)C[C@H](C)[C@@H](CN(C)Cc2ccc(Cl)c(Cl)c2)O3)cc1, the cytotoxicity call was “active”.
